The structures appear in SMILES notation. Where a structure was tested more than once in an assay, its records may differ in their call. Calls of active or inactive are those of the source. How the source made its calls: active means hit-call score of the fitted dose curve at least 0.9, where 1 is the maximum; inactive means score below 0.9.

Sequence of Nuclear respiratory factor 1 (Homo sapiens) (Q16656 whole entry, looked up): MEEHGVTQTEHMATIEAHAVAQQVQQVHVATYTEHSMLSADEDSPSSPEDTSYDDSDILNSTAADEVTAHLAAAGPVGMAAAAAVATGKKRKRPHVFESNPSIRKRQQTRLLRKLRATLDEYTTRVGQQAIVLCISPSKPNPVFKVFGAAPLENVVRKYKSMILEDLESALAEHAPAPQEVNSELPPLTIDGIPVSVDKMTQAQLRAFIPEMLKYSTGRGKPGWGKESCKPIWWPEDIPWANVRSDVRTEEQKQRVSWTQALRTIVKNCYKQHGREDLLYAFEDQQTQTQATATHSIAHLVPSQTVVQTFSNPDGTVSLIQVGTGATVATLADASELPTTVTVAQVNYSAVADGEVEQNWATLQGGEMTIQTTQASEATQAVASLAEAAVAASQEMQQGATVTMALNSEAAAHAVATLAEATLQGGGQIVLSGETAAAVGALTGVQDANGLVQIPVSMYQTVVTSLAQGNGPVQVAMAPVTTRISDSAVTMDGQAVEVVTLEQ

The target in the test is Nuclear respiratory factor 1 (Homo sapiens) (UniProt Q16656). The experiment in a line: ATG_NRF1_CIS: Attagene CIS-FACTORIAL HepG2 Assay for human Nuclear Respiratory Factor 1 (NRF1) Orphan Gene (AID 2282987). The settings on record: HepG2 NRF1 cis-element reporter, Attagene multiplex; actives raise or lower the signal. The protocol:
ATG_CIS is a cell-based, multiplexed-readout assay that uses HepG2, a human liver cell line, with measurements taken at 24 hours after chemical dosing in a 24-well plate.ATG_NRF1_CIS is one of 52 assay component(s) measured or calculated from the ATG_CIS assay. It is designed to make measurements of mRNA induction, a form of inducible reporter, as detected with fluorescence intensity signals by Reverse transcription polymerase chain reaction (RT-PCR) and Capillary electrophoresis technology.Data from the assay component ATG_NRF1_CIS was analyzed into 1 assay endpoint. This assay endpoint, ATG_NRF1_CIS, was analyzed with bidirectional fitting relative to DMSO as the negative control and baseline of activity. Using a type of inducible reporter, measures of mRNA for gain or loss-of-signal activity can be used to understand the reporter gene at the transcription factor-level as they relate to the gene NRF1. Furthermore, this assay endpoint can be referred to as a primary readout, because this assay has produced multiple assay endpoints where this one serves a reporter gene function. To generalize the intended target to other relatable targets, this assay endpoint is annotated to the dna binding intended target family, where the subfamily is nuclear respiratory factors.
Human liver HepG2 cells are transiently transfected with multiple reporter transcription units (MRTUs) in 6-well plates using FuGene 6 reagent (Roche; 3 ml FuGene/1 mg DNA). The MRTU constructs are regulated by a cis-regulating element (promoter). […] A major difference between the CIS and TRANS system is that in CIS activities of endogenous TFs are measured, whereas the TRANS assay evaluates changes in activities of exogenous, chimeric NR-Gal4 proteins. […] At the end of 24 hour incubation, total RNA was isolated using TriZol reagent (Invitrogen). The isolated RNA is then reverse-transcribed using oligo(dT) primer and Mo-MLV reverse transcriptase (Invitrogen) with DNAse I (Ambion) treatment for 30 min. The one-tenth of the produced cDNA was amplified by PCR using Taq DNA polymerase (Invitrogen) and two reporter sequence-specific primers. The PCR products were fluorescently labeled by primer extension with 6-arboxyfluorescein (6-FAM) 5'-labeled reporter sequence-specific primer (2 min at 95 C, 20 s at 68 C and 10 min at 72 C) and these products were digested with 5U of HpaI (New England Biolabs) for 2h at 37 C. The fragments were purified using Qiaquick PCR columns (Qiagen), analyzed on an ABI 3130xL genetic analyzer (Applied Biosystems) with peak positions identified by using a set of X-rhodamine (ROX)-labeled MapMarker1000 molecular weight standards (BioVentures). The raw capillary electrophoresis data was processed using Attagraph software (Attagene).
Take `CCCCOC(=O)c1ccccc1C(=O)O`: the compound was called inactive.

`CCc1cccc(CC)c1N(COC)C(=O)CCl`: the outcome was inactive.

Take `CCCCSP(=O)(SCCCC)SCCCC`: the call was inactive.

For `CCCCOC(=O)[C@@H](C)Oc1ccc(Oc2ccc(C#N)cc2F)cc1`, the result was inactive.

As to `C[N+]1(C)CCCCC1`, the outcome was inactive.

For the compound `C=C(C)[C@H]1Cc2c(ccc3c2O[C@@H]2COc4cc(OC)c(OC)cc4[C@@H]2C3=O)O1`, the outcome was inactive.

As for `N#CSCSC#N`, the compound was classed as inactive.

`CC1(C(=O)Nc2ccc(O)c(Cl)c2Cl)CCCCC1`: the compound was classed as inactive.

Consider `COP(=O)(NC(C)=O)SC` (stereo not given), for which the result was inactive.

In the case of `CCOP(=O)(OCC)Oc1cc(C)nc(C(C)C)n1`, the compound was called inactive.

As to `O=c1ccc(=O)[nH][nH]1`, the result was inactive.

In the case of `CCC(=O)Nc1ccc(Cl)c(Cl)c1`, the compound was called inactive.

In the case of `CC(C)=CC1C(C(=O)OCN2C(=O)C3=C(CCCC3)C2=O)C1(C)C` (stereo not given), the result was inactive.

For `COc1cccc(C(=O)NN(C(=O)c2cc(C)cc(C)c2)C(C)(C)C)c1C`, the call was inactive.

As to `CCOP(=S)(OCC)Oc1ccc2c(C)c(Cl)c(=O)oc2c1`, the compound was called inactive.

`CC1=NNC(=O)N(/N=C/c2cccnc2)C1`: the call was inactive.

Take `Nc1nc(N)nc(NC2CC2)n1`: the call was inactive.

Turning to `COP(=O)(OC)SCn1c(=O)oc2cc(Cl)cnc21`, the outcome was inactive.

For the compound `CCCOc1nn(C(=O)NS(=O)(=O)c2ccccc2C(=O)OC)c(=O)n1C`, the result was inactive.

`CN1COCN(Cc2cnc(Cl)s2)C1=N[N+](=O)[O-]`: the result was inactive.

As for `CC(C)[C@H](C(=O)O[C@H](C#N)c1cccc(Oc2ccccc2)c1)c1ccc(Cl)cc1`, the result was inactive.

`CSC1=N[C@@](C)(c2ccccc2)C(=O)N1Nc1ccccc1`: the result was inactive.

Regarding `COP(=O)(OC)OC(Br)C(Cl)(Cl)Br` (stereo not given), the result was inactive.

Take `CSc1nnc(C(C)(C)C)c(=O)n1N`: the result was inactive.

In the case of `CCc1cccc(C)c1N(C(=O)CCl)C(C)COC` (stereo not given), the outcome was inactive.

Turning to `CN(C)NC(=O)CCC(=O)O`, the result was inactive.

With `CCOP(=S)(OCC)OC(Cl)C(Cl)(Cl)Cl` (stereo not given), the compound was called inactive.

Consider `CC(Oc1cccc(Cl)c1)C(=O)O` (stereo not given), for which the result was inactive.

The term AC50 denotes the midpoint of the concentration-response curve, whichever way the signal moves. With `FC(F)C(F)(F)OCC(Cn1cncn1)c1ccc(Cl)cc1Cl` (stereo not given), the AC50 is 39.5 µM (active).

For `CC(=NC#N)N(C)Cc1ccc(Cl)nc1`, the call was inactive.

In the case of `CCC(CC)Nc1c([N+](=O)[O-])cc(C)c(C)c1[N+](=O)[O-]`, the compound was called inactive.

In the case of `CCOP(=S)(OCC)Oc1ccc([N+](=O)[O-])cc1`, the compound was called inactive.

As to `CSc1nc(NC(C)C)nc(NC(C)C)n1`, the call was inactive.

Take `CCOC(=O)COc1cc(-c2nn(C)c(OC(F)F)c2Cl)c(F)cc1Cl`: the result was inactive.

Turning to `CON=C(C(=O)OC)c1ccccc1CON=C(C)c1cccc(C(F)(F)F)c1`, the call was inactive.

As for `CN(C)C(=O)Nc1cccc(C(F)(F)F)c1`, the result was inactive.

On to `Cc1cc(C2CC2)nc(Nc2ccccc2)n1`, for which the AC50 was 76 µM (active).

In the case of `CCCOCC(=Nc1ccc(Cl)cc1C(F)(F)F)n1ccnc1`, the outcome was inactive.

As to `O=[N+]([O-])c1cc(C(F)(F)F)c(Cl)c([N+](=O)[O-])c1Nc1ncc(C(F)(F)F)cc1Cl`, the AC50 is 21.5 µM (active) and the outcome was inactive.

(Values after PubChem BioAssay (EPA / NIEHS).)
